Measurements: PubChem BioAssay AID1508625 (Wald Lab, School of Medicine, Case Western Reserve …, 2021)

Test: small molecules boosting NK-mediated OVCAR3 lysis – imaging, primary NK cells, calcein-AM imaging, primary screen (AID 1508625);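 further: compound given to NK cells 16 h before adding targets at 1.5 to 1 ratio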;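 on z-score: more negative robust z means stronger NK killing of tumor cells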
Conditions: OVCAR3 lysis by primary NK cells, at 5 µM; z-score: measured here: robust Z-score, single-point normalisation

Compound	corrected activity, negative = more killing [%]	z-score
CCN1C(=O)c2cccc3c(NC(=O)C45CC6CC(CC(C6)C4)C5)ccc1c23	-12.5	-2.63
CCC(C)NC(=O)Cn1c(=O)n(-c2cc(OC)cc(OC)c2)c(=O)c2sccc21 (stereo not given)	-7.6	-2.16
O=C(Nc1cccc(-c2nc3ccccc3o2)c1)C1CCCCC1	-2.15	-0.667
CC(C)(C)NC(=O)C(=O)NN=Cc1cccc(Br)c1	-4.27	-1.82
Cc1ccccc1C(=O)N1N=C(c2ccc(F)cc2)CC1(O)C(F)(F)F (stereo not given)	-4.55	-2.44
Cc1cc(C)c(CSc2nnc(C)s2)c(C)c1	-5.76	-1.78
COc1ccc(C)cc1NC(=O)c1oc(=O)c2ccccc2c1-c1ccccc1	-11.3	-2.78
Cc1c(C(=O)NC(C)C)oc2ccc(S(=O)(=O)N3CCOCC3)cc12	-3.41	-0.849
O=C(NN=Cc1ccc[nH]1)C(O)c1ccccc1 (stereo not given)	-2.59	-0.823
CC1CC(C)CN(C(=O)c2c[nH]c3ccc(S(=O)(=O)N4CCOCC4)cc3c2=O)C1 (stereo not given)	-2.85	-1.04
Cc1ccccc1-n1nnnc1C(c1ccccc1)N(C)Cc1ccc(Cl)c(Cl)c1 (stereo not given)	-1.59	-0.695
CCCn1cnc2sc(C(=O)Nc3ccc(Oc4ccc5c(c4)C(=O)N(c4ccc6c(c4)OCO6)C5=O)cc3)c(C)c2c1=O	-4.94	-1.8
Cc1cc(C)c2oc(-c3ccc(C)c(N=Cc4cccc([N+](=O)[O-])c4O)c3)nc2c1	-14.1	-2.97
Cc1cccc(N2C(=O)c3ccc(NC(=O)c4ccc(Br)cc4)cc3C2=O)c1	-3.53	-1.25
Cc1ccc(N2C(=O)CC(NCCc3ccc(F)cc3)C2=O)cc1 (stereo not given)	-3.27	-1.25
